An excerpt weighted towards active compounds, which were near 19% of everything screened.
Chronic BCR inh: qHTS Assay to Find Inhibitors of Chronic Active B-Cell Receptor Signaling. ABC-DLBCL IkBa-CBG/CBR reporter, luminescence ratio, 4 h. Potency, µM (highest dose often 46.1 µM), inactives show at the highest dose activity change, negative = inhibition, usual class: inhibitors. 0.05% of 340,000 active. AID 493014, 2011; active = well fitted inhibition curve with a large enough effect in the signal ratio, with a control signal flat, not every such curve was filed as active; inconclusive = small, poorly fitted or top-dose-only effect, or effect the other way, or a change in a side signal; the % refers to the signal ratio;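 also: potency is read from the fitted curve at half-maximal effect; plate controls were basal doxycycline-induced cells for no effect and cells given 10 µM MG132 for full effect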
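Concentration-response series (up to 46 uM) were applied to TMD8 dual-reporter cells for 4 h at 37C with doxycycline. Green/red ratio, after filter-overlap correction, defined %Activity; red signal alone was normalised to basal cells and zero luminescence.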
IL1B secr inh: qHTS for Inhibitors of Inflammasome Signaling: IL-1-beta AlphaLISA Primary Screen | THP-1 LPS/ATP IL-1B secretion, AlphaLISA, 16 h; hits give low values | activity change, % at 57.5 µM | 4.7% of 360,000 active; in the data active = activity change below about -50%; inconclusive = mostly about -30% to -49%; also: % is scaled to controls: 0 for no effect and ±100 for the full control effect
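THP-1 cells pretreated 1 hr with compounds (up to 57.5 uM final), then stimulated with LPS (250 ng/mL final) plus ATP (1.25 mM final); secreted IL-1B measured by AlphaLISA after 16 hr, decreased signal indicating inhibition.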
DT40 TDP1 no CPT: qHTS for Inhibitors of human tyrosyl-DNA phosphodiesterase 1 (TDP1): qHTS in cells in absence of CPT; DT40 Tdp1-/- hTDP1 cells, no CPT, ATP luminescence, 48 h; Potency, µM (series often up to 46.2 µM), inactives show at the highest dose activity change, negative = growth inhibition, hits mostly inhibitors; 15% of 420,000 active; also: potency is read from the fitted curve at half-maximal effect; % is scaled to controls: 0 for no effect and ±100 for the full control effect; nearly all actives have a fitted effect of over 55% in size
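Readout: luminescence from CellTiter-Glo after 30 min in the dark at RT. Cells: DT40 Tdp1-/- with stable hTDP1, 400/well. Exposure: compounds alone, ≥48 hr, 37 °C.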
TDP1 cell CPT: qHTS for Inhibitors of human tyrosyl-DNA phosphodiesterase 1 (TDP1): qHTS in cells in presence of CPT; chicken DT40 Tdp1-/-;hTDP1 cells + 20 nM CPT, ATP luminescence, 48 h; Potency, µM (doses to about 46.2 µM), without a hit: at the top dose activity change, negative = growth inhibition, most hits filed as inhibitors; 12% of 420,000 active; AID 686979, 2013; also: potency is read from the fitted curve at half-maximal effect; % is scaled to controls: 0 for no effect and ±100 for the full control effect; nearly all actives have a fitted effect of over 55% in size
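Chicken DT40 Tdp1-/- cells complemented with human TDP1, 400 cells/well, exposed to compounds plus 20 nM camptothecin for at least 48 h at 37 C; viability read as ATP content by CellTiter-Glo luminescence.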
SW480 rerep: A quantitative high throughput screen for small molecules that induce DNA re-replication in SW480 colon adenocarcinoma cells. Potency, µM (titrated, usually from 46.1 µM), for the others: at the highest dose re-replication activation, actives largely listed as activators. 1.8% of 340,000 active. SW480 DNA re-replication, Hoechst DNA content imaging, 48 h; also: potency is read from the fitted curve at half-maximal effect; % of control where 0% means no effect; nearly all actives have a fitted effect of over 55% in size
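Treated cells incubate 48 hr (37 C, 5% CO2), are stained 40 min with Hoechst, and nuclear fluorescence is enumerated; a rise in nuclei with high DNA signal marks re-replication.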
MCF10A rerep: A quantitative high throughput screen for small molecules that induce DNA re-replication in MCF 10a normal breast cells; Potency, µM (top dose mostly 46.1 µM), inactives show at the top dose activity, positive = re-replication, usual class: activators; MCF 10A DNA re-replication, Hoechst nuclear intensity, 48 h; 2.9% of 350,000 active; also: potency is read from the fitted curve at half-maximal effect; % of control where 0% means no effect; nearly all actives have a fitted effect of over 50% in size
The depositor's hits bear a star; ? = inconclusive; . = no result shown. Unless noted, calls follow the shape of the dose curve; as a rule, active = well fitted curve in the direction sought with a large enough effect; inconclusive = small, poorly fitted or top-dose-only effect, or another doubt; inactive = no such curve, though single readings can be large; an effect the other way counts as inactive or inconclusive.

SMILES | Chronic BCR inh | IL1B secr inh | DT40 TDP1 no CPT | TDP1 cell CPT | SW480 rerep | MCF10A rerep
CCOc1ccccc1CNC(=O)c1cc2n(n1)CCCN(Cc1ccc(C)cc1)C2=O | . | . | 15µM* | 16µM* | . | .
O=C(c1ccc(NS(=O)(=O)c2ccc3[nH]c(=O)[nH]c3c2)cc1)N1CCN(c2ccccc2O)CC1 | 0% | 12 | -9% | -2% | -40% | 14%
CCN1CCN(c2oc(/C=C/c3ccc(OC)c(OC)c3)nc2C#N)CC1 | . | . | ? | 16µM* | . | .
CC1CN(c2ccnc3cc(Cl)ccc23)CC(C)O1 (centres undefined) | -22% | -6 | 12µM* | ? | -2% | 7%
CCOC(=O)Cn1c(=O)oc2cc(S(=O)(=O)N(C)c3ccc(OC)cc3)ccc21 | ? | -57* | -1% | -20% | -100% | 2%
Cc1ccc2nc(Nc3ccc(C)c(C)c3)c3nncn3c2c1 | ? | -6 | 21µM* | ? | 6% | ?
COc1ccc(CCNC(=O)C2CCCN(Cc3nc(-c4ccccc4C)oc3C)C2)cc1OC (centres undefined) | ? | -4 | 23µM* | 23µM* | 7% | 12%
Cc1nc(Nc2cnc(/C=C/c3cc(C(=O)Nc4cccc(C(F)(F)F)c4)ccc3C)cn2)cc(N2CCNCC2)n1 | ? | -97* | 21µM* | 18µM* | 16µM* | 15µM*
COc1cccc(CN(C)C(=O)C(CCSC)NS(=O)(=O)c2ccc3c(c2)OCCO3)c1OC (centres undefined) | -16% | -1 | 13µM* | 16µM* | -448% | ?
COc1ccc(-c2nn(-c3ccccc3)cc2/C=N/N2C(=O)CSC2=S)cc1 | ? | -106* | 16µM* | 18µM* | ? | ?
CCOc1ccc(N(CC(=O)Nc2ccccc2CC)S(=O)(=O)c2c(C)noc2C)cc1 | . | . | 3.7µM* | 4.6µM* | . | .
CC1OC(OC2C(CO)OC(OC3C(CO)OC(O)C(O)C3O)C(O)C2O)C(O)C(O)C1NC1C=C(CO)C(O)C(O)C1O (centres undefined) | . | . | -2% | -10% | . | .
CCC(C)(C)n1nnnc1C(c1cccc(C#N)c1)N1CCN(c2cccc(C)c2C)CC1 (centres undefined) | -3% | -6 | 16µM* | ? | -8% | -3%
Cc1ccc(-c2nc(S(=O)(=O)c3ccc(Cl)cc3)c(N3CCCCC3)o2)cc1 | . | . | ? | -11% | . | .
Cc1ccc(SCCNC(=S)Nc2ccccc2)cc1 | . | -25 | ? | ? | 0% | 9%
NC(=O)c1nn2c(C(F)(F)F)cc(-c3ccccc3)nc2c1Br | -16% | 24 | ? | ? | 4% | 0%
OCC1(CO)COC(C(Cl)(Cl)Cl)OC1 | . | . | 0% | 10% | 3% | 0%
CC(=O)N1C(=O)C(=C2C=C(C)OC(C)=C2)c2ccccc21 | -11% | -6 | ? | ? | -1% | 4%
CC1=C(C(=O)Nc2cccc(C(=O)NCc3ccccc3C)c2)SCCO1 | -14% | ? | 2% | -15% | 16% | 3%
CCOC(=O)c1c(N)n(CC(C)NC(=O)C2CC2)c2nc3ccccc3nc12 (centres undefined) | -4% | . | . | . | . | .
COc1cc(-c2nnc3sc(-c4cccs4)nn23)cc(OC)c1OC | 1% | 5 | 12µM* | ? | ? | ?
Cc1ccc(-c2n[nH]c3c2C(c2cccc(O)c2)N(c2ccc(C(=O)O)cc2)C3=O)cc1 (centres undefined) | ? | 45 | 16% | 3% | -11% | 1%
